Only some compounds are listed: those with a hit (about 19% of all), similar ones and a draw of the others.
TDP1 cell CPT – growth inhibition of DT40 Tdp1-/-;hTDP1 cells with camptothecin (screen for TDP1 inhibitors); chicken DT40 Tdp1-/-;hTDP1 cells + 20 nM CPT, ATP luminescence, 48 h; Potency, µM (top dose mostly 46.2 µM), for inactives: at the highest dose activity change, negative = growth inhibition, usual class: inhibitors; 420,000 compounds, 12% hits; AID 686979; further: potency means the concentration at half of the fitted maximal effect; nearly all actives have a fitted effect of over 55% in size
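Cell growth measured by CellTiter-Glo luminescence after a minimum 48 h, 37 C compound exposure with 20 nM CPT in Tdp1-knockout DT40 cells stably expressing hTDP1, seeded 400/well; qHTS titration format.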
DT40 TDP1 no CPT – qHTS for Inhibitors of human tyrosyl-DNA phosphodiesterase 1 (TDP1): qHTS in cells in absence of CPT; DT40 Tdp1-/- hTDP1 cells, no CPT, ATP luminescence, 48 h; 420,000 compounds, 15% hits; Potency, µM (doses to about 46.2 µM), without a hit: at the highest dose activity change, negative = growth inhibition, most hits filed as inhibitors; further: potency means the concentration at half of the fitted maximal effect; nearly all actives have a fitted effect of over 55% in size
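Growth kinetics read by CellTiter-Glo luminescence after ≥48 hr at 37 °C. Cells: DT40 Tdp1-/- stably carrying human TDP1, 400 per well, compound exposure in the absence of CPT (DMSO vehicle).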
IL1B secr inh – inflammasome signaling inhibition, IL-1 beta readout; activity change, % at 57.5 µM; 360,000 compounds, 4.7% hits; THP-1 LPS/ATP IL-1B secretion, AlphaLISA, 16 h; hits give low values; in the data active means activity change below about -50%; inconclusive means mostly about -30% to -49%
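THP-1 cells pretreated 1 hr with compounds (up to 57.5 uM final), then stimulated with LPS (250 ng/mL final) plus ATP (1.25 mM final); secreted IL-1B measured by AlphaLISA after 16 hr, decreased signal indicating inhibition.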
HT1080NT lethal – kills 2HG-producing HT-1080-NT fibrosarcoma cells; Potency, µM (titrated, usually from 46.1 µM), for the others: top-dose activity, negative = less viability, actives largely listed as cytotoxic; AID 686970; 360,000 compounds, 1.6% hits; HT-1080-NT fibrosarcoma viability, CellTiter-Glo ATP luminescence, 48 h;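 further: NT is the 2HG producing partner of a matched IDH1 knockdown line; potency means the concentration at half of the fitted maximal effect; 0% = DMSO-treated cells and -100% = media-only wells without cells; nearly all actives have a fitted effect of over 55% in size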
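Luminescent CellTiter-Glo readout after 48 hours of compound exposure at 37 degrees C defined viability of HT-1080-NT cells. Activity was normalized to DMSO wells and cell-free media wells; concentration-response curves were fitted and assigned curve classes.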
uPA generation – inhibitors of cell surface uPA generation. cell surface uPA generation assay, qHTS. Potency, µM (series often up to 38.3 µM), for the others: at the top dose activity change, negative = inhibition, actives largely listed as inhibitors. 330,000 compounds, 0.31% hits. AID 540303; active means well fitted inhibition curve with a large enough effect; inconclusive means small, poorly fitted or top-dose-only effect; inactive means no such curve, though single readings can be large or run the other way; tested in mouse RAW 264.7 cells; further: potency means the concentration at half of the fitted maximal effect; nearly all actives have a fitted effect of over 55% in size
HT1080 IDH1KD tx – kills HT-1080 cells with IDH1 knockdown; AID 686971; HT-1080 IDH1 knockdown viability, ATP luminescence, 48 h; Potency, µM (highest dose often 46.1 µM), for inactives: at the highest dose activity, negative = toxicity, most hits filed as cytotoxic; 360,000 compounds, 2% hits;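 further: potency means the concentration at half of the fitted maximal effect; 0% = DMSO wells and -100% = cell-free medium wells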
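IDH1KD HT-1080 cells, 750/well, RPMI + 5% FBS; compound pinned after 2 h settling; 48 h, 37 °C; CellTiter-Glo luminescence; % activity normalised to DMSO and no-cell wells; curves fitted, classed by r2 and efficacy.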
* marks the source's active call; other numbers are inactive results; [ ] = dose if it differs, or a comment. Unless noted, the call rests on the fitted dose curve; in most records, active means well fitted curve in the direction sought with a large enough effect; inconclusive means small, poorly fitted or top-dose-only effect, or another doubt; inactive means no such curve, though single readings can be large; an effect the other way counts as inactive or inconclusive. Unless noted, on the % scale 0 is the no-effect control and ±100 the full control effect.

For COc1ccc(/C=C\c2onc(C)c2S(=O)(=O)N2CCC(C(=O)Nc3ccc(F)cc3F)CC2)cc1 the results were TDP1 cell CPT -9.4% and DT40 TDP1 no CPT -14.5%.
For CCN1C[C@@H]2[C@@H]3C(=O)N(Cc4ccccc4)C(=O)[C@@H]3[C@](Cc3ccccc3)(C1=O)N2C(=O)c1ccc(C)cc1 the results were TDP1 cell CPT -3.9%, DT40 TDP1 no CPT -20.5%, IL1B secr inh -18.0, HT1080NT lethal 10.5%, uPA generation -9.5% and HT1080 IDH1KD tx 10.1%.
O=C1NC(c2cccc(OCc3ccccc3)c2)Nc2ccccc21 (stereo not given) was read as TDP1 cell CPT 1.46µM*, DT40 TDP1 no CPT 1.16µM*, IL1B secr inh 26.1, HT1080NT lethal inconclusive, uPA generation -8.8% and HT1080 IDH1KD tx 0.581µM*.
Screening CC(C)(C)Nc1nc(NCc2cccnc2)nc(N2CCOCC2)n1 returned TDP1 cell CPT -1.3%, DT40 TDP1 no CPT 0.6%, IL1B secr inh inconclusive, HT1080NT lethal 4.4%, uPA generation -2.9% and HT1080 IDH1KD tx 2.7%.
For Cc1cccc(C)c1OC(=O)CCN1C(=O)C2C3C=CC(C4CC34)C2C1=O (stereo not given) the results were TDP1 cell CPT 0.4%, DT40 TDP1 no CPT inconclusive, IL1B secr inh 18.8, HT1080NT lethal 1.7%, uPA generation 3.2% and HT1080 IDH1KD tx 14.9%.
Screening COc1ccc(Nc2nc(-c3ccccc3)nc3ccccc23)c(OC)c1 returned TDP1 cell CPT inconclusive, DT40 TDP1 no CPT 20.6µM*, IL1B secr inh -11.5, HT1080NT lethal -1.1%, uPA generation 2.5% and HT1080 IDH1KD tx -26.5%.
Screening COc1ccc(-n2c(=O)c3c4c(sc3n(Cc3ccccc3Cl)c2=O)CCC4)c(OC)c1 returned TDP1 cell CPT inconclusive and DT40 TDP1 no CPT 20.6µM*.
CC(C)(C)OC(=O)C[C@H]1C/C=C\C[C@@H](CC(=O)N[C@H](CO)Cc2ccccc2)C(=O)NC[C@H](c2ccccc2)OC1=O was read as TDP1 cell CPT inconclusive, DT40 TDP1 no CPT 23.1µM*, IL1B secr inh -3.4, HT1080NT lethal 8.2%, uPA generation -13.8% and HT1080 IDH1KD tx 3.1%.
`Cn1ccnc1-c1ccc(-c2nccn2C)cc1` gave TDP1 cell CPT -31.4%, DT40 TDP1 no CPT 10.1%, IL1B secr inh -3.1, HT1080NT lethal 26.6%, uPA generation -1.9% and HT1080 IDH1KD tx 7.7%.
Screening O=C(CNC(=S)NC(=O)c1cccc([N+](=O)[O-])c1)c1ccccc1 returned TDP1 cell CPT -7.2%, DT40 TDP1 no CPT -14.3%, IL1B secr inh -13.9, HT1080NT lethal -23.6%, uPA generation -0.6% and HT1080 IDH1KD tx inconclusive.
`CC1CCCN(C(=O)c2ccncc2)C1` (stereo not given) gave TDP1 cell CPT 1.5%, DT40 TDP1 no CPT 12.9%, IL1B secr inh 7.7, HT1080NT lethal 19.2%, uPA generation -0.8% and HT1080 IDH1KD tx 20.1%.
For CN(CC(=O)Nc1ccc(Cl)c(C(F)(F)F)c1)C(=O)CCN1C(=O)C2CC=CCC2C1=O (stereo not given) the results were TDP1 cell CPT 9.2µM*, DT40 TDP1 no CPT inconclusive, IL1B secr inh 0.6, HT1080NT lethal -1.7%, uPA generation inconclusive and HT1080 IDH1KD tx -18.1%.
O=C(CNC(=S)N(Cc1ccc(F)cc1)C1CCCCC1)NCC1CCCO1 (stereo not given) was read as TDP1 cell CPT 10.4%, DT40 TDP1 no CPT 11.3%, IL1B secr inh -0.7, HT1080NT lethal 5.4%, uPA generation -0.4% and HT1080 IDH1KD tx 21.9%.
Cc1nnc(N2CCC(C(=O)NC(C)C)CC2)c2nn(-c3ccc(Cl)cc3)c(C)c12 was read as TDP1 cell CPT 7.7% and DT40 TDP1 no CPT 16.8%.
Screening CCc1ccc(CN(C)C(=O)C2CCC(=O)N(CC3CCCCC3)C2)cc1 (stereo not given) returned TDP1 cell CPT 23.1µM*, DT40 TDP1 no CPT inconclusive, IL1B secr inh -10.4, HT1080NT lethal -4.8%, uPA generation -2.8% and HT1080 IDH1KD tx -9.4%.
`CN(C)c1oc(-c2ccccc2Cl)nc1P(=O)(c1ccccc1)c1ccccc1` gave TDP1 cell CPT inconclusive, DT40 TDP1 no CPT inconclusive, IL1B secr inh -62.3*, HT1080NT lethal -1.5%, uPA generation -3.0% and HT1080 IDH1KD tx -21.3%.
CCOC(=O)c1ccc(NC(=O)/C(C#N)=C/c2ccc(OC)cc2)cc1 was read as TDP1 cell CPT -25.7% and DT40 TDP1 no CPT inconclusive.
For O=c1c2ccccc2c(C=Nc2ccc(Cl)cn2)c(O)n1-c1cc(Cl)ccc1N1CCOCC1 the results were TDP1 cell CPT inconclusive, DT40 TDP1 no CPT 1.46µM*, IL1B secr inh -8.2, HT1080NT lethal 2.4%, uPA generation 11.2% and HT1080 IDH1KD tx 7.7%.
For Cc1cc(NC(=O)CSc2ccc(-c3nc4cc(C)c(C)cc4[nH]3)cn2)no1 the results were TDP1 cell CPT inconclusive, DT40 TDP1 no CPT inconclusive, IL1B secr inh 94.8, HT1080NT lethal -22.2% and HT1080 IDH1KD tx inconclusive.
`COc1ccc(C(=O)c2c(C(F)(F)F)oc3c2C(=O)c2ccccc2C3=O)cc1` gave TDP1 cell CPT 4.61µM*, DT40 TDP1 no CPT 7.31µM*, IL1B secr inh inconclusive, HT1080NT lethal 7.31µM*, uPA generation -10.3% and HT1080 IDH1KD tx 6.51µM*.
COc1ccc(/C=C2\SC(N3CCc4ccccc4C3)=NC2=O)cc1OC was read as TDP1 cell CPT -0.1%, DT40 TDP1 no CPT inconclusive, IL1B secr inh -29.4, HT1080NT lethal inconclusive, uPA generation -5.1% and HT1080 IDH1KD tx inconclusive.
CCOC(=O)CSc1nc2cc3c(cc2c(=O)n1CCCC(=O)NCCc1ccc(OC)c(OC)c1)OCO3 was read as TDP1 cell CPT inconclusive and DT40 TDP1 no CPT 13µM*.
For CCN1CCN(C(=O)c2ccc3c(c2)N(Cc2ccc(Cl)cc2)C(=O)c2ccccc2S3(=O)=O)CC1 the results were TDP1 cell CPT inconclusive and DT40 TDP1 no CPT 23.1µM*.
CCOc1ccc(C(=O)NC(=S)NCc2cccnc2)cc1[N+](=O)[O-] was read as TDP1 cell CPT inconclusive, DT40 TDP1 no CPT inconclusive, IL1B secr inh 8.3, HT1080NT lethal -0.1%, uPA generation -1.6% and HT1080 IDH1KD tx 0.8%.
Screening CSc1nc2ccc(NC(=O)C3=NNC(=O)CC3)cc2s1 returned TDP1 cell CPT -1.3%, DT40 TDP1 no CPT -32.8%, IL1B secr inh 0.0, HT1080NT lethal -2.3%, uPA generation -21.8% and HT1080 IDH1KD tx -28.7%.
For CC(C)c1ccc(CNCCSc2nnnn2-c2ccccc2)cc1 the results were TDP1 cell CPT 16.4µM* and DT40 TDP1 no CPT 25.9µM*.
Screening NC1=NC(=O)/C(=C\c2ccc(-c3ccccc3[N+](=O)[O-])o2)S1 returned TDP1 cell CPT 11.2µM*, DT40 TDP1 no CPT inconclusive, HT1080NT lethal 20µM* and HT1080 IDH1KD tx inconclusive.
